This is an account of results in PubChem BioAssay (Tox21).

“And” between values parts separate entries of the source, which are not always exact repeats. Identical values can stand only once. Inconclusive results are not listed. Entries that show only a call come without a potency. The source holds several records for some structures; these can differ, active in one and inactive in another. The source made the active and inactive calls. Unless noted, the call rests on the fitted dose curve; in most records, active means well fitted cell-killing curve with a large enough effect in the repeat runs; inconclusive means weak or mixed curves, or effect the other way; inactive means flat fitted curve, though single readings scatter.
Potency means the concentration at half of the fitted maximal effect.

Sequence of Peroxisome proliferator-activated receptor gamma (Homo sapiens) (P37231 whole entry, looked up): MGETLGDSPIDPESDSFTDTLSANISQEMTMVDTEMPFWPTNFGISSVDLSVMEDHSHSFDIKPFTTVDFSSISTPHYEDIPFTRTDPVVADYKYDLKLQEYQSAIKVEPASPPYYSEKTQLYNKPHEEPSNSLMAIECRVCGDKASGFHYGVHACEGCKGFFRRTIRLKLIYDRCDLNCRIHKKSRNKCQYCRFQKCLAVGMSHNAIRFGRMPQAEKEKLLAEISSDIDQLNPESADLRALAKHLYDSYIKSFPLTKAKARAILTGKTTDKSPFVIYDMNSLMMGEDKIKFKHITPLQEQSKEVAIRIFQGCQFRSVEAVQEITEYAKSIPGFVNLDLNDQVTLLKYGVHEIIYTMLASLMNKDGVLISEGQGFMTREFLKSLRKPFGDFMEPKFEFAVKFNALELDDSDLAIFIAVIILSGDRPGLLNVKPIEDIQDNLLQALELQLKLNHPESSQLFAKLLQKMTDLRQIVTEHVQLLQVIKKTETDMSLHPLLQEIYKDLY

Tested on in one test: not listed separately
Nature of the test: qHTS assay to identify small molecule that activate the aryl hydrocarbon receptor (AhR) signaling pathway - cell viability counter screen (AID 743086). Further: nearly all actives have a fitted effect of over 45% in size. To be noted: HepG2-AhR-luc viability, CellTiter-Fluor, 24 h; series mostly up to 70.3 µM. An outline of the steps:
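Cytotoxicity counter screen: CellTiter-Fluor signal (30 min, 37 C) in 4000 HepG2 cells/well carrying the DRE-luciferase reporter, following 24 h compound exposure at 37 C.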
Take `CC(C)(C)CC(C)(C)c1ccc(OCCOCC[N+](C)(C)Cc2ccccc2)cc1`: the Potency entry was “inactive and 61.1 µM (active)”.

With `NNc1nc(-c2ccc([N+](=O)[O-])cc2)cs1`, the Potency result was “inactive”.

Turning to `Oc1cccc2cc3cccc(O)c3c(O)c12`, the Potency result is “inactive”.

Consider `CC1=NC(C)OC1C` (stereo not drawn), for which the Potency result is “inactive”.

In the case of `O=Cc1cc(O)ccc1Br`, the Potency entry was “inactive”.

In the case of `CCCCCCCCCCCCCCCC[N+](C)(C)CCN(Cc1ccc(OC)cc1)c1ncccn1`, the Potency entry was “inactive”.

In the case of `CC(C)=CCOc1ccc(/C=C/C(=O)c2ccc(OCC=C(C)C)cc2OCC(=O)O)cc1`, the Potency result was “inactive”.

Take `CSc1ccc(C(=O)c2[nH]c(=O)[nH]c2C)cc1`: the Potency entry was “inactive”.

Turning to `O=[N+]([O-])c1cc(Cl)c(Cl)c(Cl)c1Cl`, the Potency result was “inactive”.

For `CCN(CCC#N)c1ccc(N=Nc2c(Cl)cc([N+](=O)[O-])cc2Cl)cc1`, the Potency was 27.3 µM (active).

`Fc1ccc(C(c2ccc(F)cc2)N2CCN(C/C=C/c3ccccc3)CC2)cc1`: the Potency result was “inactive”.

Turning to `CCCCCCCCCCCCCCCS(=O)(=O)Oc1ccccc1`, the Potency entry is “inactive”.

Regarding `On1ccccc1=S`, the Potency entry is “inactive”.

With `CO[Si](CCCNc1ccccc1)(OC)OC`, the Potency result is “inactive”.

Consider `COC(=O)C1=C(C)NC(C)=C(C(=O)OCC(C)C)C1c1ccccc1[N+](=O)[O-]` (stereo not drawn), for which the Potency result is “inactive”.

Take `Cc1c(C)c2c(c(C)c1OC(=O)CCC(=O)O)CC[C@@](C)(CCC[C@H](C)CCC[C@H](C)CCCC(C)C)O2`: the Potency result is “inactive”.

Take `Cc1cc(O)c2ccccc2c1O`: the Potency entry is “inactive”.

Take `CCCCc1oc2ccc(NS(C)(=O)=O)cc2c1C(=O)c1ccc(OCCCN(CCCC)CCCC)cc1`: the Potency was 26.6 µM (active).

On to `Cc1nc(-c2ccc3c(c2)CCN(CCC2CCC(NC(=O)/C=C/c4ccc(F)cc4)CC2)CC3)no1` (stereo not drawn), for which the Potency result was “inactive”.

On to `Cc1cccc(CN2CCN(C(c3ccccc3)c3ccc(Cl)cc3)CC2)c1` (stereo not drawn), for which the Potency entry is “inactive”.

Consider `O=C1Cc2cc(CCN3CCN(c4nsc5ccccc45)CC3)c(Cl)cc2N1`, for which the Potency entry was “inactive”.

`CCCCCCCCCCCCCC[P+](CCCC)(CCCC)CCCC` (tested in a mixture with another compound): the Potency result is “inactive”.

As to `Cc1cccc(S(=O)(=O)O)c1C`, the Potency entry was “inactive”.

Turning to `CCCCCCCCCCCCCCCC(=O)OC[C@H](O)[C@H]1OC(=O)C(O)=C1O`, the Potency result was “inactive”.

Take `Cc1ccc(-n2nc(C(C)(C)C)cc2NC(=O)Nc2ccc(OCCN3CCOCC3)c3ccccc23)cc1`: the Potency result was “inactive”.

Regarding `CN(C)[C@@H]1C(=O)C(C(N)=O)=C(O)[C@@]2(O)C(=O)C3=C(O)c4c(O)ccc(Cl)c4[C@@H](O)[C@H]3C[C@@H]12`, the Potency entry was “inactive”.

`CC(C)CCCCCCCCCCCCCCC(=O)O`: the Potency result was “inactive”.

On to `CNC(=O)c1ccccc1`, for which the Potency entry is “inactive”.

With `CCCCN1CCCC[C@H]1C(=O)Nc1c(C)cccc1C`, the Potency entry is “inactive”.

Consider `N/C(=N\N=C\c1ccc(Cl)cc1)N/N=C/c1ccc(Cl)cc1`, for which the Potency result was “inactive”.

Take `CCc1cc(Cc2cc(CC)c(N)c(CC)c2)cc(CC)c1N`: the Potency entry is “inactive”.

Regarding `O=C(O)c1ccc(Cl)c(Cl)c1`, the Potency entry was “inactive”.

Take `O=C(O)c1cc(O)c2c(c1)C(=O)c1cccc(O)c1C2=O`: the Potency result was “inactive”.

For `Clc1ccc2n[nH]nc2c1`, the Potency entry is “inactive”.

`COc1ccc(-c2ccc3cc(C(=O)O)ccc3c2)cc1C12CC3CC(CC(C3)C1)C2`: the Potency entry was “inactive”.

As for `OCCCCCCCCCCCCBr`, the Potency entry was “inactive”.

In a further test the target is Peroxisome proliferator-activated receptor gamma (Homo sapiens) (UniProt P37231). The experiment in a line: qHTS assay to identify small molecule agonists of the peroxisome proliferator-activated receptor gamma (PPARg) signaling pathway (AID 743094; active means well fitted activation curve with a large enough effect in the signal ratio in the repeat runs, not every such curve was filed as active; the % refers to the signal ratio). To be noted: HEK293H PPARg-UAS-bla, beta-lactamase FRET ratio, 17 h; series mostly up to 57 µM. An outline of the steps:
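Compounds dissolved in DMSO were added to PPARg UAS-bla HEK293H cells for 17 h at 37C, and reporter expression was quantified by fluorescence intensity after 1 h with LiveBLAzer B/G FRET substrate.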
As for `CC(C)(C)CC(C)(C)c1ccc(OCCOCC[N+](C)(C)Cc2ccccc2)cc1`, the Potency result is “inactive”.

Turning to `Oc1cccc2cc3cccc(O)c3c(O)c12`, the Potency result is “inactive”.

Regarding `O=Cc1cc(O)ccc1Br`, the Potency result is “inactive”.

With `CCCCCCCCCCCCCCCC[N+](C)(C)CCN(Cc1ccc(OC)cc1)c1ncccn1`, the Potency entry is “inactive”.

In the case of `O=[N+]([O-])c1cc(Cl)c(Cl)c(Cl)c1Cl`, the Potency result is “inactive”.

Consider `CCN(CCC#N)c1ccc(N=Nc2c(Cl)cc([N+](=O)[O-])cc2Cl)cc1`, for which the Potency entry is “inactive”.

As to `CCCCCCCCCCCCCCCS(=O)(=O)Oc1ccccc1`, the Potency entry was “inactive”.

For `CO[Si](CCCNc1ccccc1)(OC)OC`, the Potency result is “inactive”.

On to `Cc1cc(O)c2ccccc2c1O`, for which the Potency entry was “inactive”.

As for `Cc1nc(-c2ccc3c(c2)CCN(CCC2CCC(NC(=O)/C=C/c4ccc(F)cc4)CC2)CC3)no1` (stereo not drawn), the Potency was 24.6 µM (active).

Regarding `Cc1cccc(CN2CCN(C(c3ccccc3)c3ccc(Cl)cc3)CC2)c1` (stereo not drawn), the Potency entry is “inactive”.

For the compound `O=C1Cc2cc(CCN3CCN(c4nsc5ccccc45)CC3)c(Cl)cc2N1`, the Potency entry was “inactive”.

`CN(C)[C@@H]1C(=O)C(C(N)=O)=C(O)[C@@]2(O)C(=O)C3=C(O)c4c(O)ccc(Cl)c4[C@@H](O)[C@H]3C[C@@H]12`: the Potency result was “inactive”.

Regarding `CNC(=O)c1ccccc1`, the Potency entry was “inactive”.

For the compound `CCCCN1CCCC[C@H]1C(=O)Nc1c(C)cccc1C`, the Potency entry was “inactive”.

For `N/C(=N\N=C\c1ccc(Cl)cc1)N/N=C/c1ccc(Cl)cc1`, the Potency entry is “inactive”.

On to `O=C(O)c1ccc(Cl)c(Cl)c1`, for which the Potency entry was “inactive”.

In the case of `COc1ccc(-c2ccc3cc(C(=O)O)ccc3c2)cc1C12CC3CC(CC(C3)C1)C2`, the Potency result was “inactive”.

In the case of `OCCCCCCCCCCCCBr`, the Potency result was “inactive”.

For another test the target is unchanged. The experiment in a line: qHTS assay to identify small molecule antagonists of the peroxisome proliferator-activated receptor gamma (PPARg) signaling pathway (AID 743191; calls by dose curve; further: nearly all actives have a fitted effect of over 30% in size). To be noted: HEK293H PPARg-UAS-bla, beta-lactamase ratio, antagonist, 17 h; series mostly up to 62.6 µM. A digest of the protocol:
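Beta-lactamase reporter under UAS control in HEK293H PPARg-bla cells; compound treatment 17 h at 37C. Read-out: fluorescence intensity after 1 h room-temperature incubation with LiveBLAzer B/G FRET substrate.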
`Fc1ccc(C(c2ccc(F)cc2)N2CCN(C/C=C/c3ccccc3)CC2)cc1`: the Potency entry is “inactive”.

Take `CCCCCCCCCCCCCCCC(=O)OC[C@H](O)[C@H]1OC(=O)C(O)=C1O`: the Potency result was “inactive”.

In the case of `CCc1cc(Cc2cc(CC)c(N)c(CC)c2)cc(CC)c1N`, the Potency was 38.9 µM (active).
